Where “and” joins values, the source holds several entries; their conditions need not be identical. Identical values can stand only once. Results filed as inconclusive are left out. Calls of active or inactive are those of the source. Calls follow the shape of the dose curve; as a rule, active = well fitted curve in the direction sought with a large enough effect; inconclusive = small, poorly fitted or top-dose-only effect, or another doubt; inactive = no such curve, though single readings can be large; an effect the other way counts as inactive or inconclusive. Non-standard residues stand in square brackets, D forms with d. Residues, ends and D or L forms follow the SMILES beside them. *: point of attachment. Sta = CC(C)C[C@H](N)[C@@H](O)CC(=O)O; Isovaleryl = CC(C)CC(=O)*
Tests used:
[1] = qHTS of pediatric cancer cell lines to identify multiple opportunities for drug repurposing: Confirmatory screen for OHS-50 cells (AID 1347128);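 also: compound exposure lasted 48 h at 37 degrees C; nearly all actives have a fitted effect of over 55% in size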; also: potency is read from the fitted curve at half-maximal effect
Method in brief: (§1)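 Cells (500-1,000/well) in growth media were settled 5 h at 37 degrees C, then given compounds for 48 h. Viability was read as CellTiter-Glo luminescence. Primary runs used MIPE at 11 points (0.78 nM-46 µM) and NPC at 8 points (0.59 nM-46 µM); follow-ups used 11 points.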

[2] = qHTS of pediatric cancer cell lines to identify multiple opportunities for drug repurposing: Confirmatory screen for SK-N-SH cells (AID 1347129);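 also: cells exposed to compound for 48 h before viability read; nearly all actives have a fitted effect of over 60% in size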; also: potency is read from the fitted curve at half-maximal effect
Method in brief: as §1

[3] = system: Zika virus NS2B-NS3 protease; experiment: Primary screen GU AMC qHTS for Zika virus inhibitors (AID 1347154); also: nearly all actives have a fitted effect of over 70% in size; also: potency is read from the fitted curve at half-maximal effect;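 as to activity change, negative = inhibition: 0% = no-inhibitor control and -100% = no-enzyme control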
Method in brief: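 Unlinked Zika NS2B hydrophilic domain/NS3 protease domain noncovalent complex (25 nM final) in 10 mM Tris-HCl pH 8.0, 0.01% Tween 20, with AMC peptide substrate. Fluorescence (ex 340, em 450 nm) change over 15 min, room temperature; percent inhibition fitted to 4-parameter Hill equation.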

[4] = system: Zika virus NS2B-NS3 protease (unlinked complex); experiment: Primary screen GU Rhodamine qHTS for Zika virus inhibitors: Unlinked NS2B-NS3 protease assay (AID 1347159); also: % is scaled to controls: 0 for no effect and ±100 for the full control effect; nearly all actives have a fitted effect of over 60% in size
Method in brief: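 Unlinked NS2B/NS3, 25 nM; Rhod110 peptide, 1.5 microM; compounds, up to 114 microM. Reaction run 15 min at RT in 10 mM Tris-HCl pH 8.0, 0.01% Tween 20; kinetic fluorescence change fitted with a 4-parameter Hill model.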

[5] = system: Zika virus NS2B-NS3 protease (linked construct); experiment: Primary screen NINDS Rhodamine qHTS for Zika virus inhibitors (AID 1347160); also: nearly all actives have a fitted effect of over 55% in size; as to activity change, negative = inhibition: % is scaled to controls: 0 for no effect and ±100 for the full control effect
Method in brief: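 Single-chain NS2B-NS3 protease, 25 nM, pH 8.0; compounds preincubated 15 min. Activity: Rhodamine110 release from 1.5 microM substrate over 15 min, room temperature, data fitted to 4-parameter Hill.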

[6] = qHTS to identify inhibitors of the type 1 interferon - major histocompatibility complex class I in skeletal muscle: primary screen against the NCATS Pharmaceutical Collection (AID 1347407);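 also: luminescence of HiBiT knocked into endogenous HLA-B as interferon-induced MHC class I level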; also: potency is read from the fitted curve at half-maximal effect; as to activity change, negative = inhibition: % is scaled to controls: 0 for no effect and ±100 for the full control effect
Method in brief: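 A qHTS format is used: 8-point, 1:5 compound series with 46 uM top final concentration, applied alongside 4 ng/ml IFN-beta to HLA-B*08:01-HiBiT knock-in myoblasts. Luminescence is measured after 24 h treatment.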

[7] = target: N-terminal Xaa-Pro-Lys N-methyltransferase 1 (Homo sapiens) (UniProt Q9BV86); experiment: qHTS Assay for Inhibitors of N-terminal methyltransferase 1 (NTMT1): LOPAC validation of the NTMT1 SAHH-coupled ThioGlo3 Assay (AID 1347143);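 also: SAH from peptide methylation measured as thiol fluorescence via SAHH coupling and ThioGlo3; nearly all actives have a fitted effect of over 70% in size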; also: potency is read from the fitted curve at half-maximal effect; as to activity change, negative = inhibition: % is scaled to controls: 0 for no effect and ±100 for the full control effect
Method in brief: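 In this qHTS pilot against the LOPAC set, 125nM NTMT1 met compounds tested at multiple concentrations, and fluorescence was normalized to background.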

[8] = system: Zika virus NS2B-NS3 protease (unlinked); experiment: Optimization of GU AMC qHTS for Zika virus inhibitors: Unlinked NS2B-NS3 protease assay (AID 1347151); also: nearly all actives have a fitted effect of over 80% in size; also: potency is read from the fitted curve at half-maximal effect;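 as to activity change, negative = inhibition: series mostly up to about 52 µM; 0% = no-inhibitor control and -100% = no-enzyme control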
Method in brief: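 In this qHTS, compounds acted on 25 nM unlinked Zika NS2B–NS3 in pH 8.0 Tris/Tween buffer. Cleavage of an AMC peptide ran 15 min at room temperature, to about 20% conversion.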

Furin (Homo sapiens) = Furin (Homo sapiens) (UniProt P09958); experiment: Furin counterscreen qHTS for Zika virus inhibitors (AID 1347149);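 also: purified recombinant full-length human furin enzyme at 5 nM; fluorescence gain from furin cutting a BOC-RVRR-AMC peptide substrate over 15 min; top concentration of the series differs between compounds; plate controls were no-inhibitor control for no effect and no-enzyme control for full effect; nearly all actives have a fitted effect of over 70% in size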
Method in brief: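 Counterscreen measures cleavage of 2 microM BOC-RVRR-AMC, below its ~15 microM Km, by 5 nM full-length human furin at pH 7.0 after a 15-min compound preincubation. Inhibition derives from the 15-min fluorescence increase at 37C.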

[9] = system: Zika virus NS2B-NS3 protease (linked construct); experiment: Confirmatory screen NINDS AMC qHTS for Zika virus inhibitors (AID 1347152);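 also: AMC fluorescence gain from cleaved Bz-Nle-KRR-AMC substrate over 15 min; top concentration of the series differs between compounds; 0% = no-inhibitor control and -100% = no-enzyme control; nearly all actives have a fitted effect of over 70% in size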
Method in brief: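 Concentration-response confirmation used the NINDS linked protease (NS2B hydrophilic domain joined to NS3 protease domain), 1 nM, with a 15-min compound preincubation. Substrate, Nle-KRR-AMC at 10 microM, was read by UV fluorescence before and after 15 min.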

[10] = system: Zika virus NS2B-NS3 protease (unlinked complex); experiment: Confirmatory screen GU AMC qHTS for Zika virus inhibitors (AID 1347153)
Method in brief: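 Unlinked enzyme 25 nM, Tris pH 8.0/0.01% Tween 20; cpd 15 min RT, dark; + AMC substrate 10 µM (Km 18.3 µM); 340/450 nm read at t0 and 15 min; % inhibition → 4-param fit.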

[11] = Confirmatory screen NINDS Rhodamine qHTS for Zika virus inhibitors (AID 1347161); also: nearly all actives have a fitted effect of over 60% in size; also: potency is read from the fitted curve at half-maximal effect;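 as to activity change, negative = inhibition: purified Zika NS2B-NS3 protease with linked NS2B cofactor domain and Rhodamine110 peptide substrate; series mostly up to about 110 µM; plate controls were no-inhibitor control for no effect and no-enzyme control for full effect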
Method in brief: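 Enzyme (25 nM, linked NS2B-NS3) was preincubated 15 min with compound in 10 mM Tris-HCl pH 8.0, 0.01% Tween 20. Rhodamine110 substrate (1.5 microM) was then added and fluorescence read at start and after 15 min.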

[12] = system: Zika virus NS2B-NS3 protease (linked); experiment: 384 well plate NINDS AMC confirmatory qHTS for Zika virus inhibitors (AID 1347163); also: potency is read from the fitted curve at half-maximal effect; nearly all actives have a fitted effect of over 50% in size
Method in brief: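 Enzyme (5, 30 or 60 nM final) first met test compounds for ~15 min. The AMC-tagged peptide Ac-VKTGKR-AMC followed at 30 microM. Fluorescence was then recorded at 25 min and scaled against no-enzyme and no-inhibitor wells.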

[13] = system: Zika virus NS2B-NS3 protease (linked construct); experiment: 384 well plate NINDS Rhodamine confirmatory qHTS for Zika virus inhibitors (AID 1347164); also: potency is read from the fitted curve at half-maximal effect; nearly all actives have a fitted effect of over 65% in size
Method in brief: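 Cleavage of Ac-LKRR-Rhodamine 110 (10 microM final) by linked protease (final 5, 30 or 60 nM) was followed as fluorescence at 485/538 nm after 25 min, room temperature, dark. Compounds preincubated ~15 min.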

[14] = Vero cells viability qHTS for Zika virus inhibitors (AID 1347167); also: % is scaled to controls: 0 for no effect and ±100 for the full control effect
Method in brief: (§2)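 To flag cytotoxic protease inhibitors, viability is measured by ATP-dependent luminescence (CellTiter Glo) after cells attached overnight receive compound for 24 to 48 hours in DMEM with 4% FBS.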

[15] = HepG2 cells viability qHTS for Zika virus inhibitors (AID 1347168); also: potency is read from the fitted curve at half-maximal effect
Method in brief: as §2

[16] = Tertiary RLuc qRT-PCR qHTS assay for Zika virus inhibitors (AID 1347169); also: nearly all actives have a fitted effect of over 55% in size; also: potency is read from the fitted curve at half-maximal effect
Method in brief: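 Inhibition of ZIKV-RLuc replication in Vero cells, read as Renilla luminescence 1-1.5 hrs after live-cell substrate addition, following 48-72 hrs infection at MOI 1-2 in presence of compound.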

[17] = Confirmatory screen GU Rhodamine qHTS for Zika virus inhibitors qHTS (AID 1347157); details: purified enzyme assay, Rhodamine110 substrate fluorescence, 15 min
Method in brief: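 Percent inhibition derives from the 15-min fluorescence change (ex 480, em 540 nm), normalized to no-enzyme and no-inhibitor wells. Reactions contained 25 nM NS2B-NS3 complex and 1.5 microM substrate in 10 mM Tris-HCl pH 8.0.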

[18] = ZIKV-mCherry secondary qHTS for Zika virus inhibitors (AID 1347158); also: top concentration of the series differs between compounds
Method in brief: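 This orthogonal imaging screen measured ZIKV-mCherry infection of Vero cells exposed to compound, MOI 1, 48-72 h. Percent infection came from segmented nuclei scored mCherry-positive above 3 SD of negative controls.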

N-terminal Xaa-Pro-Lys N-methyltransferase 1 (Homo sapiens), sequence (Q9BV86 whole entry, looked up): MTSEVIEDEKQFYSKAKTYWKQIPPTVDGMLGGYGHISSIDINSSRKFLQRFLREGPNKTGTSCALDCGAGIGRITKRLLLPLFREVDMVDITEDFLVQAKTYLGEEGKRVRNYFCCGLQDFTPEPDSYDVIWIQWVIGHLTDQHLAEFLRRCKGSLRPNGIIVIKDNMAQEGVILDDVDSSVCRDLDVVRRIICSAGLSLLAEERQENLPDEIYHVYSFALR
Furin (Homo sapiens), sequence (P09958 whole entry, looked up): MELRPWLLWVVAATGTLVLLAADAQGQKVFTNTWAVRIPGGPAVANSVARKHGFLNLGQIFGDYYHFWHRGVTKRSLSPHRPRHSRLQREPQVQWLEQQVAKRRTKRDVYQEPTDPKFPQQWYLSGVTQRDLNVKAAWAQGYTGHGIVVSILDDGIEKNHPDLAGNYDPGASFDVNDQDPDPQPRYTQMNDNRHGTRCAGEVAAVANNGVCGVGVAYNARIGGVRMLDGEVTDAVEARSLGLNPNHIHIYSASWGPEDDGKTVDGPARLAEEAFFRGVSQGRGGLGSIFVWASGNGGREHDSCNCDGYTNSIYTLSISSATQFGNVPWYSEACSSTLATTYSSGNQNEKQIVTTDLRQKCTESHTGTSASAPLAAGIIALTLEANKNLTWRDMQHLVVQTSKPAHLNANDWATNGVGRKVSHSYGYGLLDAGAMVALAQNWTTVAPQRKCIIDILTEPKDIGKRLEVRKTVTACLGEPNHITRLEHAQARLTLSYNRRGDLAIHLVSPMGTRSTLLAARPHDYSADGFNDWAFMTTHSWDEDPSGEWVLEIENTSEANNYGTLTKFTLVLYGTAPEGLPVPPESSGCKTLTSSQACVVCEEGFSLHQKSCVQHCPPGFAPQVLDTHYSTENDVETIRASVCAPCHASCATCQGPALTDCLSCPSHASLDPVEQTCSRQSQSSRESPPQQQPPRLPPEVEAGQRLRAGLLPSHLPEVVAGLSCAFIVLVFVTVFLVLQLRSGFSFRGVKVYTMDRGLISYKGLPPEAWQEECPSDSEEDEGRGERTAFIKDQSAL

C[C@]12CCC(=O)C=C1CC[C@@H]1[C@H]2[C@@H](O)C[C@@]2(C)[C@H]1CC[C@]2(O)C(=O)CO
inactive: Potency [1] | Potency [2] | Potency [3]

Clc1ccc(C(Cn2ccnc2)OCc2ccsc2Cl)c(Cl)c1 (centres undefined)
inactive: Potency [3]
active: Potency [1] 11.7 µM

Cc1ccc(NC(=O)c2ccc(CN3CCN(C)CC3)cc2)cc1Nc1nccc(-c2cccnc2)n1
inactive: Potency [2] | Potency [3] | Potency [4] | Potency [5]

CC(S)C(=O)NCC(=O)O (centres undefined)
inactive: Potency [1] | Potency [2] | Potency [3] | Potency [6]

CCN(CC)C(=S)SSC(=S)N(CC)CC
inactive: Potency [2] | Potency [8] | Potency [3]
active: Potency [7] 4.47 µM

Nc1nc(OCc2ccccc2)c2[nH]cnc2n1
inactive: Potency [1] | Potency [2] | Potency [7] | Potency [8] | Potency [3]

CCCCc1ccc2nc(NC(=O)OC)[nH]c2c1
inactive: Potency [3] | Potency [6]
active: Potency [1] 0.329 µM

CS(=O)(=O)OCCCCOS(C)(=O)=O
inactive: Potency [1] | Potency [2] | Potency [3] | Potency [6]

O=C1c2c(O)cc(O)cc2OC(c2ccc(O)c(O)c2)C1O (centres undefined)
active: Potency [7] 25.1 µM
inactive: Potency [1] | Potency [2] | Potency [8]

CN(C)c1ccc(O)c2c1C[C@H]1C[C@H]3[C@H](N(C)C)C(=O)C(C(N)=O)=C(O)[C@@]3(O)C(=O)C1=C2O
active: Potency [2] 11.8 µM | Potency [11] 44.1 µM and 35 µM | Potency [12] 141 µM | Potency [13] 89.1 µM
inactive: Potency [1] | Potency (Furin (Homo sapiens)) | Potency [9] | Potency [10] | Potency [14] | Potency [15] | Potency [6]

Cc1cc(C2CCCCC2)n(O)c(=O)c1
inactive: Potency [3] | Potency [6]
active: Potency [2] 2.35 µM

Oc1ccc(-c2nc(-c3ccc(F)cc3)c(-c3ccncc3)[nH]2)cc1
active: Potency [1] 3.69 µM | Potency [2] 5.26 µM | Potency [7] 79.4 µM
inactive: Potency [9] | Potency [10] | Potency [3] | Potency [11] | Potency [14] | Potency [15]

O=Nc1c(-c2c(O)[nH]c3cc(Br)ccc23)[nH]c2ccccc12
active: Potency [7] 14.1 µM

CCN(CCO)CCCC(C)Nc1ccnc2cc(Cl)ccc12 (centres undefined)
inactive: Potency [1] | Potency [2] | Potency [3] | activity change, negative = inhibition [4] 15.4% [at 11.5 µM] | activity change, negative = inhibition [5] -6.84% [at 4.91 µM] | activity change, negative = inhibition [6] -5.56% [at 3.83 µM]

CN(C)c1ccc2nc3ccc(=[N+](C)C)cc-3sc2c1
inactive: Potency [3]
active: Potency [1] 8.27 µM | Potency [2] 4.18 µM

CN(C)C(=O)[C@H](O)[C@H](Cc1ccccc1)NC(=O)c1cc2cc(Cl)ccc2[nH]1
active: Potency [8] 26.7 µM
inactive: Potency [7] | Potency (Furin (Homo sapiens)) | Potency [10] | Potency [4] | Potency [5] | Potency [14] | Potency [15] | Potency [16]

COc1cc(C(C)=O)ccc1OCCCN1CCC(c2noc3cc(F)ccc23)CC1
inactive: Potency [2] | Potency [3]

CCc1nc(N)nc(N)c1-c1ccc(Cl)cc1
inactive: Potency [2] | Potency (Furin (Homo sapiens)) | Potency [8] | Potency [9] | Potency [10] | Potency [3] | Potency [11] | Potency [14]
active: Potency [16] 11.7 µM and 16.5 µM

O=c1c(O)c(-c2cc(O)c(O)c(O)c2)oc2cc(O)cc(O)c12
inactive: Potency (Furin (Homo sapiens)) | Potency [18] | activity change, negative = inhibition [16] 40.4% [at 3.57 µM]
active: Potency [7] 5.01 µM | Potency [8] 21.2 µM | Potency [3] 9.61 µM | Potency [17] 17.8 µM | Potency [11] 14.1 µM | Potency [12] 158 µM | Potency [13] 39.8 µM

CCN(CC)CCOc1ccc(Nc2ncc3cc(-c4c(Cl)cccc4Cl)c(=O)n(C)c3n2)cc1
inactive: Potency [8] | Potency [3]
active: Potency [1] 1.31 µM | Potency [2] 0.833 µM

CC(=O)O[C@H]1C(=O)[C@@]2(C)C([C@H](OC(=O)c3ccccc3)[C@]3(O)C[C@H](OC(=O)[C@H](O)[C@@H](NC(=O)c4ccccc4)c4ccccc4)C(C)=C1C3(C)C)[C@]1(OC(C)=O)CO[C@@H]1C[C@@H]2O (some centres undefined)
active: Potency [1] 0.0208 µM
inactive: Potency [3] | Potency [4] | Potency [5]

c1cnc2cc3c(cc2n1)C1CNCC3C1
inactive: Potency [1] | Potency [2] | Potency [8] | Potency [3] | Potency [4] | Potency [5] | Potency [6]

CC(C)C[C@H](NC(=O)[C@H](Cc1ccccc1)NC(=O)c1cnccn1)B(O)O
active: Potency [1] 0.0737 µM | Potency [2] 0.0332 µM | Potency [15] 46.6 nM | Potency [16] 37 nM | Potency [6] 74.5 nM
inactive: Potency (Furin (Homo sapiens)) | Potency [8] | Potency [3] | Potency [4] | Potency [5] | Potency [14]

Cc1ccc(Nc2nccc(N(C)c3ccc4c(C)n(C)nc4c3)n2)cc1S(N)(=O)=O
active: Potency [2] 18.7 µM
inactive: Potency [3] | Potency [4] | Potency [5]

CC(C)CC(=O)N[C@H](C(=O)N[C@H](C(=O)N[C@@H](CC(C)C)[C@@H](O)CC(=O)N[C@@H](C)C(=O)N[C@@H](CC(C)C)[C@@H](O)CC(=O)O)C(C)C)C(C)C (Isovaleryl-VV[Sta]A[Sta]-OH)
inactive: Potency [2] | Potency [3] | Potency [6]
